Compound activity as filed in PubChem BioAssay.
Many of the other results were omitted from the sample, so hits are more common in it than they were.
IDE exosite FP = exo-site inhibitors of human IDE, primary screen, biochemical, fluorescence anisotropy, probe displacement; purified IDE, FL-6b probe fluorescence polarization; hits give low values; z-score at 20 µM; 17,000 tested, 6.3% active; Insulin-degrading enzyme (Homo sapiens), P14735; AID 1259349, 2017;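 active = z-score of -3 or lower, meaning strong loss of probe binding signal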;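 note: His-tagged human IDE residues 42-1019 made in E. coli with 30 nM FL-6b probe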
Starred values were filed as active, the others as inactive; ! = not confirmed by another sample.

SMILES | IDE exosite FP
O=C([C@@H]1[C@@H](CO)[C@@H]2Cn3c(cccc3=O)[C@@H]2N1C(=O)CC1CC1)N1CCc2ccccc2C1 | 1.1
CO[C@@H]1CN(C)C(=O)c2ccc(NC(=O)c3cc(C)on3)cc2OC[C@H](C)NC[C@@H]1C | -1.3
C[C@@H]1CN([C@@H](C)CO)C(=O)c2ccccc2-c2ccccc2CO[C@@H]1CN(C)C(=O)[C@H]1CCCN1C | -0.68
CCCC#Cc1ccc([C@@H]2[C@@H](CO)N3C(=O)CN(C(=O)Cc4cccnc4)C[C@H]23)cc1 | 2.3
COCC(=O)N1[C@H](C#N)[C@H](c2ccccc2-c2cccc(F)c2)[C@@H]1CO | 3.3
O=C(C1CC1)N1CCCCN2[C@H](C1)[C@H](c1ccc(C#CC3CCCC3)cc1)[C@@H]2CO | 2.8
CN(C)CC(=O)N1CCCCN2[C@H](C1)[C@H](c1ccc(-c3cccnc3)cc1)[C@@H]2CO | 1.6
COc1ccc(NC(=O)N2CCCCN3[C@H](CO)[C@H](c4ccc(-c5ccccc5F)cc4)[C@H]3C2)cc1 | 0.79
OC[C@@H]1[C@H](c2ccc(-c3ccccc3F)cc2)[C@@H]2CN(Cc3cccnc3)CCCCN12 | -1.2
CCS(=O)(=O)N1CCCCN2[C@H](CO)[C@@H](c3ccc(-c4ccc(C#N)cc4)cc3)[C@H]2C1 | 3.9
O=C(C[C@@H]1CC[C@H]2[C@@H](COC[C@H](O)CN2S(=O)(=O)c2ccccc2)O1)NCC1CCCCC1 | -1.1
N#C[C@@H]1N[C@@H](CO)[C@@H]1c1ccc(-c2ccccc2F)cc1 | 2
CCc1cnc(N2[C@H](C#N)[C@@H](c3ccc(C#CCC4CCCC4)cc3)[C@@H]2CO)s1 | 3.4
COc1cc(CN2[C@@H]3CNC[C@H]2C3c2ccc(-c3ccc(C)cc3)cc2)cc(OC)c1 (stereo partly specified) | 0.19
COCC(=O)N1CCCCN2[C@H](C1)[C@@H](c1ccc(-c3ccc(OC)cc3)cc1)[C@@H]2CO | 1.4
COc1ccccc1-c1ccc([C@@H]2[C@H](C#N)N(C(=O)CN(C)C)[C@H]2CO)cc1 | -5.1*
COc1cccc(CN2CC3(CCN(S(C)(=O)=O)CC3)c3c(n(C)c4cc(OC)ccc34)[C@@H]2CO)c1 | -2.5
CCCNC(=O)N1[C@H](C#N)[C@@H](c2ccccc2-c2ccccc2F)[C@@H]1CO | -0.68
COC(=O)[C@@H]1[C@@H](CO)[C@@H]2Cn3c(ccc(-c4ccncc4)c3=O)[C@@H]2N1Cc1ccccc1F | 0.086
COc1cccc(C#Cc2ccc([C@@H]3[C@@H](CO)N4C(=O)CN(C(C)=O)C[C@H]34)cc2)c1 | -0.98
O=C(Cc1ccccn1)N1CC(=O)N2[C@H](CO)[C@H](c3ccc(-c4ccccc4)cc3)[C@@H]2C1 | -3.7*
COCC(=O)N1CCCCN2[C@H](C1)[C@H](c1ccc(C#Cc3ccccc3)cc1)[C@@H]2CO | -10*
CNC[C@@H]1Oc2ccc(NS(=O)(=O)c3ccc(OC)cc3)cc2C(=O)N([C@H](C)CO)C[C@H]1C | 1.6
CC(=O)N1CCCCN2[C@H](C1)[C@H](c1ccc(-c3cccc(C)c3)cc1)[C@@H]2CO | -5.3*
COc1cccc(C#Cc2ccc([C@@H]3[C@@H](CO)N4C(=O)CN(C(=O)c5ccccc5)C[C@@H]34)cc2)c1 | -2.8
SMILES | IDE exosite FP
CC(=O)N1CCCCN2[C@@H](CO)[C@H](c3ccc(-c4cccc(C)c4)cc3)[C@@H]2C1 | -3.2*
N#C[C@@H]1[C@H](c2ccc(-c3ccccc3)cc2)[C@H](CO)N1C(=O)Cc1ccccc1 | 2
CCCNC(=O)N1CC2(C1)CN(Cc1ccc(F)cc1)[C@H](CO)c1[nH]c3cc(OC)ccc3c12 | 0.53
CO[C@H]1CN(C)C(=O)c2cc(NC(=O)c3ccc(Oc4ccccc4)cc3)ccc2OC[C@@H](C)NC[C@H]1C | -7.9*
CCC(=O)N1CC(=O)N2[C@H](C1)[C@H](c1ccc(C#CCc3ccccc3)cc1)[C@@H]2CO | 0.49
C[C@@H]1COCn2nncc2CC[C@H](Cc2cccc(Cl)c2)C(=O)N1 | 0.17
COc1ccc(-c2ccc([C@H]3[C@H](CO)N4CCCCN(C(=O)c5ccc(F)cc5)C[C@@H]34)cc2)cc1 | 0.084
COc1ccc(-c2ccc([C@@H]3[C@@H](CO)N(C(=O)c4cccnc4)[C@H]3C#N)cc2)cc1 | 4.5
O=C(CN1CCOCC1)N1CCCCN2[C@H](CO)[C@H](c3ccc(C#Cc4ccccc4)cc3)[C@H]2C1 | -8.7*
CN1C(=O)c2cc(NC(=O)Nc3ccccc3Cl)ccc2OC[C@@H]2O[C@H](CC(=O)NCCCN3CCOCC3)CC[C@H]21 | -1.5
O=S(=O)(c1ccccc1)N1CC2(C1)[C@H](c1ccccc1)[C@@H](CO)N2CC1CCOCC1 | -0.65
CN1C(=O)c2cc(NC(=O)Cc3cccs3)ccc2OC[C@H]2O[C@H](CC(=O)N[C@H]3CCN(Cc4ccccc4)C3)CC[C@@H]21 | 0.65
CO[C@@H]1CC[C@@H]2CCN(C)C(=O)CC3(CCCCC3)CN(C)C(=O)c3cc(C#N)ccc3OC[C@H]1O2 | 0.73
Cc1cccc(-c2ccc([C@H]3[C@H](CO)N4C(=O)CN(C(=O)CN5CCOCC5)C[C@@H]34)cc2)c1 | -6.3*
Cc1cccc(-c2ccc([C@@H]3[C@@H](CO)N4CCCCN(S(=O)(=O)c5ccccc5C)C[C@@H]34)cc2)c1 | -20*
COCC(=O)N1CCCCN2[C@H](C1)[C@H](c1ccc(C#Cc3ccc(OC)cc3)cc1)[C@@H]2CO | 1.8
O=C(Nc1ccccc1)N1CC(=O)N2[C@@H](CO)[C@H](c3ccc(C#CC4CC4)cc3)[C@@H]2C1 | -0.6
Cn1cnc(S(=O)(=O)N2CCCCN3[C@H](CO)[C@H](c4ccc(-c5cccc(F)c5)cc4)[C@@H]3C2)c1 | 2.5
Cc1cccc(-c2ccc(C3[C@@H]4CN(C(=O)C5CCCCC5)C[C@H]3N4)cc2)c1 (stereo partly specified) | -5.4*!
COc1cccc(-c2ccc(C3[C@@H]4CN(Cc5cccc(F)c5)C[C@H]3N4)cc2)c1 (stereo partly specified) | -1.1
CCN(C[C@@H]1[C@@H](c2ccccc2)[C@H](CO)N1C(C)=O)C(=O)NC1CCCC1 | -1.2
COC(=O)c1ccc(CN2CC(=O)N3[C@@H](CO)[C@H](c4ccc(Br)cc4)[C@@H]3C2)cc1 | 1.6
CC(C)[C@H]1COCc2cn(nn2)CCCCC(=O)N1 | -0.75
COc1ccc(S(=O)(=O)N2CCCCN3[C@H](CO)[C@H](c4ccc(-c5cccnc5)cc4)[C@H]3C2)cc1 | 2.4
CN1CCN(C(=O)C[C@@H]2CC[C@H]3[C@@H](COC[C@@H](O)CN3C(=O)Nc3ccc4c(c3)OCO4)O2)CC1 | -0.22
COc1cccc(C(=O)Nc2ccc3c(c2)C(=O)N(C)[C@H]2CC[C@@H](CC(=O)N[C@@H](C)c4ccccc4)O[C@@H]2CO3)c1 | -7*
C[C@@H](NC(=O)[C@H]1[C@H](CO)[C@H]2Cn3c(ccc(-c4ccccc4)c3=O)[C@H]2N1C)c1ccccc1 | 0.0021
COc1cccc(-c2ccc([C@@H]3[C@@H](CO)N4CCCCN(Cc5cncnc5)C[C@H]34)cc2)c1 | 0.32
O=C(c1ccncc1)N1CC(=O)N2[C@H](CO)[C@H](c3ccc(/C=C/c4ccccc4)cc3)[C@@H]2C1 | -9.5*
